Source: ChEMBL document CHEMBL3988442, “University of Dundee, Small-Polar-MMV Screening Library” (2021)
For some of these results: Measured potencies and affinities stand elsewhere.

Legend:
Set-up in all cases: scale not given: direction of the effect not stated beside the values
[1] = target: Protein translocase subunit SecA (Escherichia coli (strain K12)) (UniProt P10408); experiment: Assay to Identify E. coli SecA ATPase Inhibitors; format: functional; conditions: 30 µM
[2] = target: T1, Ubiquitin-activating enzyme e1, putative (Leishmania donovani (strain BPK282A1)) (UniProt E9BSI1); experiment: Leishmania donovani Ubiquitin Activating Enzyme (LdE1); format: functional; conditions: 30 µM
T1 sequence (whole entry): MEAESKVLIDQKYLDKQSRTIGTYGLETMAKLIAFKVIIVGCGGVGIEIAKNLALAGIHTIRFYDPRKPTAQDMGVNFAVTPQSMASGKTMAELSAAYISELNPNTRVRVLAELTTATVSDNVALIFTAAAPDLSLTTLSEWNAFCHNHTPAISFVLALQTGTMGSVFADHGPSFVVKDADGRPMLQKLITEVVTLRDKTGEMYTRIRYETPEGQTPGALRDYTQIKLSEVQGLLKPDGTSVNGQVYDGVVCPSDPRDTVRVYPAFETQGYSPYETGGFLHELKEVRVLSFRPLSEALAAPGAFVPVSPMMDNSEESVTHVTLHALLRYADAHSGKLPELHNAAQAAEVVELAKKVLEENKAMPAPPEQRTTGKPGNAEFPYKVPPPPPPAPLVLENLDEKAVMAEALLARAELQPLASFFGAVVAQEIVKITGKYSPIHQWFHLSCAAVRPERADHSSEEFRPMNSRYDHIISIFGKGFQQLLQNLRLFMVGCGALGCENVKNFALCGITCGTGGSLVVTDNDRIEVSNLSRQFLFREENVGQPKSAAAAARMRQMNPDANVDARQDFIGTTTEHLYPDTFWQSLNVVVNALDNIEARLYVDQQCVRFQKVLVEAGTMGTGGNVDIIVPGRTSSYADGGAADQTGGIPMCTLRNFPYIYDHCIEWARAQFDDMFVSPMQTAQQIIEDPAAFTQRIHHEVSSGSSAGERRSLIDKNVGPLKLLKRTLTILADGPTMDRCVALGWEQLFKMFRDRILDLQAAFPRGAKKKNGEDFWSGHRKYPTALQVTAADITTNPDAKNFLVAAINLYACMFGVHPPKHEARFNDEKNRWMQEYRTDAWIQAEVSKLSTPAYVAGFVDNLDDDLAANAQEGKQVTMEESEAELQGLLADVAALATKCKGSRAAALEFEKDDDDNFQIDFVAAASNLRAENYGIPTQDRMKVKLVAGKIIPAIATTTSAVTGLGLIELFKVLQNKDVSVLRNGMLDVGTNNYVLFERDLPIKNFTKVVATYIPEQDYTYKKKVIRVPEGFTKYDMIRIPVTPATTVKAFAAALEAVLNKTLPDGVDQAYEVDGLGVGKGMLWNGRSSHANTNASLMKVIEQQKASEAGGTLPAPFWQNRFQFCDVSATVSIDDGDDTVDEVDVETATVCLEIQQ

[3] = target: AMP-activated protein kinase, AMPK (Homo sapiens) (UniProt P54646+O43741+P54619+Q9UGJ0+Q9Y478+Q13131+Q9UGI9); experiment: AMP-dependent Kinase enzyme assay. An in vitro enzyme assay that detects ADP turnover that is directly proportional to AMPK activity. This uses naive AMPK that is activated during the assay with MK-8722; format: functional; conditions: 30 µM
[4] = target: Sialic acid-binding Ig-like lectin 9 (Homo sapiens) (UniProt Q9Y336); experiment: Hs-Siglec9 ALPHAscreen SOP 20170721; conditions: 10 µM
Sialic acid-binding Ig-like lectin 9 (Homo sapiens), sequence (Q9Y336 whole entry): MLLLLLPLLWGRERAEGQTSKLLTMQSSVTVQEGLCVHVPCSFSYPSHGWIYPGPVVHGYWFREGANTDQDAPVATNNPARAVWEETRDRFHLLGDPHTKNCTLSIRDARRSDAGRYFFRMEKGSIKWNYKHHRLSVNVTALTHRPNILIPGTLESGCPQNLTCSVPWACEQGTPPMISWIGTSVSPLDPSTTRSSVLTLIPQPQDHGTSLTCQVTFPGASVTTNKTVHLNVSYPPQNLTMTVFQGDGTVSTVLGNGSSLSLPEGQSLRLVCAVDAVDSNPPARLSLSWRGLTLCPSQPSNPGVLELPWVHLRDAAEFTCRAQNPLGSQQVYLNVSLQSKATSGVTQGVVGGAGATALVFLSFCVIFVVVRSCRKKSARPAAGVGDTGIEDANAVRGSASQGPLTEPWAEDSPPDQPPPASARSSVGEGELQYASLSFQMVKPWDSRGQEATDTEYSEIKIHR

[5] = test system: Trypanosoma cruzi; experiment: Trypanosoma cruzi phosphomannomutase and mannose-1-phosphate guanylyltransferase assay; format: functional; conditions: 10 µM
[6] = target: T2, Arginase-2, mitochondrial (Homo sapiens) (UniProt P78540); experiment: in vitro enzyme assay to detect the production of urea directly proportional to the activity of Arginase II; format: functional; conditions: 33.3 µM; also: in the data most compounds retested in dose-response had high values
T2 sequence (whole entry): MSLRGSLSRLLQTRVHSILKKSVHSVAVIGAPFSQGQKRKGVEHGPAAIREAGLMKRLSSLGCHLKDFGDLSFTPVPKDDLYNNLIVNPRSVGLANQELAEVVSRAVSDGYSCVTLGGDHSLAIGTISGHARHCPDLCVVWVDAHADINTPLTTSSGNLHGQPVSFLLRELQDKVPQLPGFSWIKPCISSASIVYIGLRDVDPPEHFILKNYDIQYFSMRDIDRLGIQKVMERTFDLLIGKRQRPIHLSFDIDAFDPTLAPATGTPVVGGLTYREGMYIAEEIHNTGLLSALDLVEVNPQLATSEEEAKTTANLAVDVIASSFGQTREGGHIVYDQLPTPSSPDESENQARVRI

[7] = target: T3, Proteasome subunit beta (Trypanosoma cruzi) (UniProt O96673); experiment: Trypanosoma cruzi proteasome chymotrypsin-like activity (TcProtChymo) assay.; also: in the data most compounds retested in dose-response had high values; format: functional; conditions: 9.37 µM
T3 sequence (whole entry): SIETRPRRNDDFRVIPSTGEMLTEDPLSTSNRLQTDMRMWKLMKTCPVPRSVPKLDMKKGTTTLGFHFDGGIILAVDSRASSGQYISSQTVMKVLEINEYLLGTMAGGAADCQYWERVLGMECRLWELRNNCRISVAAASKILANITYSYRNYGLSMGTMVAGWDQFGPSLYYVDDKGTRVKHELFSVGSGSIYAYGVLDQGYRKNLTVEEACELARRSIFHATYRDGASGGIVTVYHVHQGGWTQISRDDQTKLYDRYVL

[8] = organism: Homo sapiens; experiment: To identify inhibition of the IFN signalling (Jak-Stat) pathway via expression of an eGFP reporter gene under the control of an IFN-stimulated response element (ISRE) containing MxA promoter.; format: functional; conditions: 30 µM
[9] = target: T4, Tyrosyl-tRNA synthetase, putative (Trypanosoma cruzi (strain CL Brener)) (UniProt Q4DSP6); experiment: Trypanosoma cruzi tyrosyl tRNA synthetase (TcYRS) _High Tyrosine SOP; format: functional; conditions: 30 µM; also: in the data most compounds retested in dose-response had high values
T4 sequence (whole entry): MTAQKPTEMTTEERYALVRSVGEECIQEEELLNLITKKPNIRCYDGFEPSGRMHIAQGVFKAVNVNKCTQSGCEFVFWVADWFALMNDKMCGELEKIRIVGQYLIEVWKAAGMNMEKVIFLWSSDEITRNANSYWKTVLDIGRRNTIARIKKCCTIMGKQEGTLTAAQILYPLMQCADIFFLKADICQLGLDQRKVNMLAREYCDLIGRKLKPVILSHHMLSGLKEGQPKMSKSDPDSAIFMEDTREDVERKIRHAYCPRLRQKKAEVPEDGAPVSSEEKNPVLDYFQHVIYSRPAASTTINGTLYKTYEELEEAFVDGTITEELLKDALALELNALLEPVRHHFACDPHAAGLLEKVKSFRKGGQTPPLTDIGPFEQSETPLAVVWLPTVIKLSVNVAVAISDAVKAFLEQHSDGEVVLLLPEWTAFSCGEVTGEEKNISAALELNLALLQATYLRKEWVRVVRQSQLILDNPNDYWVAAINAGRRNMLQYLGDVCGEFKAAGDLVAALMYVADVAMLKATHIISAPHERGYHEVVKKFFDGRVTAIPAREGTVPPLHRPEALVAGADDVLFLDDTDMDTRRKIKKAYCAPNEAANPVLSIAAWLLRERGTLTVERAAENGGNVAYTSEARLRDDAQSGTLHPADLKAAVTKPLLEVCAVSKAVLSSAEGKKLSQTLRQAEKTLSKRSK

[10] = target: T4, Tyrosyl-tRNA synthetase, putative (Trypanosoma cruzi (strain CL Brener)); experiment: Trypanosoma cruzi tyrosyl tRNA synthetase (TcYRS) SOP; format: functional; conditions: 30 µM
[11] = target: Chromo domain-containing protein 1 (Saccharomyces cerevisiae (strain ATCC 204508 / S288c) (Baker's yeast)) (UniProt P32657); experiment: ScCHD-1 Enzyme Inhibition Assay; format: functional; conditions: 30 µM; also: in the data most compounds retested in dose-response had high values
Chromo domain-containing protein 1 (Saccharomyces cerevisiae (strain ATCC 204508 / S288c) (Baker's yeast)), sequence (P32657 whole entry, the tested form may be a part): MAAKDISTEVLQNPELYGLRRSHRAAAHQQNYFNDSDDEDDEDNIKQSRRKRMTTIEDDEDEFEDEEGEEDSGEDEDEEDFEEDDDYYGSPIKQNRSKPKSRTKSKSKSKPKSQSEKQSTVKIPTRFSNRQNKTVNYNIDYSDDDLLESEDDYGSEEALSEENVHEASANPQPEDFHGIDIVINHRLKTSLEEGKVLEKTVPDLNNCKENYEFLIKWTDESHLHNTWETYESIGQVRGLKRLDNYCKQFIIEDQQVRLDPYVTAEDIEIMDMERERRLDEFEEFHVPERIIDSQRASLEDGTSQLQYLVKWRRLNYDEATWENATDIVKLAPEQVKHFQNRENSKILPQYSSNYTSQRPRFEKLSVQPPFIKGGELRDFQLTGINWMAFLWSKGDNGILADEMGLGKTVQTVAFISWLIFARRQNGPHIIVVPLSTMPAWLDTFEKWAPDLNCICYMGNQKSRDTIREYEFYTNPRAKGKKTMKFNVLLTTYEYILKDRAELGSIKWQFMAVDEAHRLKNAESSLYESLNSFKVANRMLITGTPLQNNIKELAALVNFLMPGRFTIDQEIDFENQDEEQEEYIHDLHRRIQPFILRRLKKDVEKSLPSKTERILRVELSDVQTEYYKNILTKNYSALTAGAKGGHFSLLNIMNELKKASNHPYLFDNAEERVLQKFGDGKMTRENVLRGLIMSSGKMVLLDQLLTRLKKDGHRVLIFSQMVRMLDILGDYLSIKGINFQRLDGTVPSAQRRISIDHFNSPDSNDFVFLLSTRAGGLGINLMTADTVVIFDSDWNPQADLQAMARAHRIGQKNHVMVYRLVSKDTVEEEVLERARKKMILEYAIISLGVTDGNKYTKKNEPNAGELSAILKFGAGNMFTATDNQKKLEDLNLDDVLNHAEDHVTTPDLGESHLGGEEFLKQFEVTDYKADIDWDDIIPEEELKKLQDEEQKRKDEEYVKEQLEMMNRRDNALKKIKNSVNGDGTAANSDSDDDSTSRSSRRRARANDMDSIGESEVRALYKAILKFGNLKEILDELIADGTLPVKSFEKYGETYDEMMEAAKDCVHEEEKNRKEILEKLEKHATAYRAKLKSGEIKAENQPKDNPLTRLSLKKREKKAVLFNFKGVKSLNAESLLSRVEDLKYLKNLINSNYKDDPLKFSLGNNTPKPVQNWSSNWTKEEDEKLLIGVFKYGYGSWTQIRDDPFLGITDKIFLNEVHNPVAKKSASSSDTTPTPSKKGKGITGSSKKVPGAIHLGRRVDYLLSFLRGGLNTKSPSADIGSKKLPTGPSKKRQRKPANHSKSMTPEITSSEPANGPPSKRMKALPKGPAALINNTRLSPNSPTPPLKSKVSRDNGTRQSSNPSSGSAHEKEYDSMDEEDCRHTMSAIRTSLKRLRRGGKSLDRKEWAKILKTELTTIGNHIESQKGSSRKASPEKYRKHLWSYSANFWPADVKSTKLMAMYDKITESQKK

Protein translocase subunit SecA (Escherichia coli (strain K12)), sequence (P10408 whole entry): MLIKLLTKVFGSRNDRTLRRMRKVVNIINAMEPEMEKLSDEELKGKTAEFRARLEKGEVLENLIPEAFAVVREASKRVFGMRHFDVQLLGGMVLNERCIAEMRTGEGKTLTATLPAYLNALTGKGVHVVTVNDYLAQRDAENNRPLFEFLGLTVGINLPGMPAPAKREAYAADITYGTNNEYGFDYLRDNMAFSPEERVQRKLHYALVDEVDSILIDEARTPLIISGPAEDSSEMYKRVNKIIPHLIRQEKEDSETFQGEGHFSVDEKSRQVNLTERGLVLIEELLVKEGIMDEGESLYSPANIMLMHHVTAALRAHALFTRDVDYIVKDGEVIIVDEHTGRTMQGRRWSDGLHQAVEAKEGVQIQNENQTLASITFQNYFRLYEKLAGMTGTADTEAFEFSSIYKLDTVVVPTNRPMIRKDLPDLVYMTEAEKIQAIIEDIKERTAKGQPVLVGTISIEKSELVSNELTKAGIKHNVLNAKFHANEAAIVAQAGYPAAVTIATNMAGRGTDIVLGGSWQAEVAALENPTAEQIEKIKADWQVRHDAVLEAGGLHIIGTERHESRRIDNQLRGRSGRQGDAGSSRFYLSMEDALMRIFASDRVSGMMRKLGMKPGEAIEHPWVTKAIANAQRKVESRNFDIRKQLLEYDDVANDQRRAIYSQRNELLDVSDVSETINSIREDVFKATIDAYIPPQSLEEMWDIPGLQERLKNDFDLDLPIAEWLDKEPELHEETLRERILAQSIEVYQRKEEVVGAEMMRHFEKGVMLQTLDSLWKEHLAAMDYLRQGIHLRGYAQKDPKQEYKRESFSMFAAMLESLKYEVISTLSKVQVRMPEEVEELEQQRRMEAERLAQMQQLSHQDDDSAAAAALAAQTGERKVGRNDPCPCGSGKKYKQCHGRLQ

Row | Structure (SMILES) | Percent Effect [1] [%] | Percent Effect [2] [%] | Percent Effect [3] [%] | Percent Effect [4] [%] | Percent Effect [5] [%] | Percent Effect [6] [%] | Percent Effect [7] [%] | Percent Effect [8] [%] | Percent Effect [9] [%] | Percent Effect [10] [%] | Percent Effect [11] [%]
1 | CC(COc1ccc(F)cc1F)NC(=O)NCCN1CCOCC1 (stereo unspecified) | -3.66 | 10.5 | 7.15 | -1.15 | 4.77 | -5.92 | 16 | -26.7 | 1.06 | 13 | -2.74
2 | Cc1ncc(CN(C)CC2CCCN2c2cccnn2)s1 (stereo unspecified) | -4.33 | 1.27 | -16.7 | 0.813 | 3.79 | -0.645 | 25.6 | 0.297 | 9.38 | 2.53 | -37.9
3 | Cc1ccc(CN2CCOC3(COCCN(CCN(C)C)C3)C2)o1 (stereo unspecified) | -3.53 | 5.33 | 9.65 | 0.443 | 1.18 | -0.699 | 14 | 3.66 | 8.51 | 19.2 | -3.31
4 | CCN(Cc1nc(C(C)C)no1)Cc1cccs1 | -3.02 | 7.79 | -1.84 | 6.48 | 5.8 | 1.38 | 12 | 6.22 | 1.07 | -1.24 | -5.13
5 | c1cncc(OCc2nnn3c2CN(Cc2ccsc2)CCC3)c1 | -3.57 | 2.67 | -0.385 | 1.61 | 7.72 | -48.2 | 6.84 | 1.38 | -3.12 | -5 | -5.39
6 | CN(CCN1CCCCC1)C(=O)c1cc(CN2CCOCC2)on1 | -2.82 | 8.22 | -18.2 | -4.57 | 2.74 | 1.82 | 21.8 | -8.25 | 7.53 | 20 | -3.28
7 | CN(Cc1cscn1)C1CCCN(Cc2noc(C3CC3)n2)C1 (stereo unspecified) | -0.734 | 23.7 | -5.57 | -10.6 | 2.33 | 0.36 | 12.9 | 0.628 | 7.39 | 28.4 | -12.5
8 | CS(=O)(=O)N1CCC(C(=O)NC(Cc2ccsc2)c2ccccn2)CC1 (stereo unspecified) | -4.27 | 6.76 | 8.49 | 4.61 | 2.17 | 1.16 | 4.84 | 13.2 | 5.38 | 9.09 | -8.15
9 | COCCNC(=O)CCc1c(C)nn(-c2nc(C)c(C)c(=O)[nH]2)c1C | 0.376 | 7.79 | -3.21 | -3.83 | -7 | 23.9 | 8.01 | 4.73 | 8.47 | 14.1 | -7.76
10 | O=C(CCc1cccs1)N1CCC(N2CCNC2=O)CC1 | -2.57 | 23.4 | -4.07 | -12.7 | 3.23 | -1.05 | 18.5 | -5.88 | 7.62 | 25.9 | -19.5
11 | Cc1[nH]nc2ncc(C(=O)N3CCN(CC(C)C)CC3)cc12 | -2.98 | 15.8 | 10.4 | -2.95 | 7.56 | -3.24 | 7.36 | -2.6 | 8.37 | 23.5 | -7.62
